Compounds with a hit are over-represented: about 2.3% of the library has one in this group of screens.
ABHD5-PLIN5 inh: ABHD5-PLIN5 interaction inhibitors, primary screen, cell lysate, split luciferase complementation, luminescence; Perilipin-5 (Homo sapiens) + 1-acylglycerol-3-phosphate O-acyltransferase ABHD5 (Homo …; inhibition, % at 4 µM; 0.78% of 360,000 active; Split G. princeps luciferase complementation, 4 h; AID 602281, 2012;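 active = inhibition above the mean inhibition across every tested compound plus 3 SD, cut at about 22% in these data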;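 note: 0% = DMSO only wells and the 100% control is not disclosed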
Target sequence (Q00G26 whole entry, looked up): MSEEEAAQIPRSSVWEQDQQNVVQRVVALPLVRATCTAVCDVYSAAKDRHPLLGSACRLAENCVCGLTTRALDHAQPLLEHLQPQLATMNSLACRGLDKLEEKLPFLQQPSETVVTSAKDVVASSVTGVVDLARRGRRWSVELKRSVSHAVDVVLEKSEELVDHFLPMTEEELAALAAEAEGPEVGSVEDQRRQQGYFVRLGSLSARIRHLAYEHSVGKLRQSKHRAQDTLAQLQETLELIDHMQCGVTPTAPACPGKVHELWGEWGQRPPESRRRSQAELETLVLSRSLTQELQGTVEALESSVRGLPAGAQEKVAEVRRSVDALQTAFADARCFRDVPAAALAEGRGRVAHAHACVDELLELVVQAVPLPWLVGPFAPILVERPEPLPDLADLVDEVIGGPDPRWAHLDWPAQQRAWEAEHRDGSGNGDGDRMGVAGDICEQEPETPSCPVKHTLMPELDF
Target sequence (Q8WTS1 whole entry, looked up): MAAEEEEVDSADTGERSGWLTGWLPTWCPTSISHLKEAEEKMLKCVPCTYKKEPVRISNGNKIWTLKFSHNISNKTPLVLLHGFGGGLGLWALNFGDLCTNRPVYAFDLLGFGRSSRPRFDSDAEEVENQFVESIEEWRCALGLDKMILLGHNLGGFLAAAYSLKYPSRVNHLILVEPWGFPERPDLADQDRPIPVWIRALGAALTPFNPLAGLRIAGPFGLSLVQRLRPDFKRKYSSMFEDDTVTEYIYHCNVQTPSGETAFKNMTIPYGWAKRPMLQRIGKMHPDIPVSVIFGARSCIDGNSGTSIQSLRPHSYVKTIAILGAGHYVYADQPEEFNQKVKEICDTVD
Beta2AR agonist: beta2AR agonists driving receptor internalization, primary screen, cell-based, FAP fluorogen, flow cytometry | Beta-2 adrenergic receptor (Homo sapiens), P07550 | Am2.2-beta2AR cells | response, % (concentration not given with the values) | 0.43% of 340,000 active;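 active = response above a set limit, near 3 SD of response in nonfluorescent compounds, cut at about 42% in these data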
Exocytosis inh: LAMP-1 surface exposure blockers, TALL-104 cells – cell-based, flow cytometry, MLPCN library, primary screen. TALL-104 LAMP-1 surface exposure; cells stimulated with thapsigargin and PMA. inhibition, % at 10 µM. 0.66% of 360,000 active;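 active = inhibition above about 55%, limit read from the data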
m5-HT2A agonist: mouse Htr2a agonists via beta-arrestin recruitment, primary screen, cell-based, luminescence | 5-hydroxytryptamine receptor 2A (Mus musculus), P35363 | AID 624169, 2012 | CHO-K1 mHTR2A beta-arrestin complementation; percent of 30 µM serotonin response | 0.66% of 360,000 active | activation, % at 7.6 µM;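 active = activation above a run cutoff, the mean activation of all tested compounds plus 3 SD, cut at about 14% in these data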;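 note: 0% = plate median of compound wells and 100% = 30 µM serotonin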
NTR1 ag: agonists of human NTR1, primary screen, imaging, U2OS cells, beta-arrestin-GFP, high content; NTR1-U2OS beta-arrestin-GFP spot imaging, agonist mode; activation, % at 20 µM; Neurotensin receptor type 1 (Homo sapiens), P30989; AID 493036, 2011; 0.17% of 330,000 active;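 active = activation at or above 40% of the spot to cytoplasm intensity ratio, with at least 20 cells analyzed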;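 note: 0% = DMSO without peptide and 100% = 100 nM NTR1 peptide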
B2AR ag CP1: beta2AR agonists via receptor internalization, confirmation, cell-based, FAP fluorogen, flow cytometry, single point, cherry pick 1 | shares compounds with Beta2AR agonist | Am2.2-beta2AR cells, FAP surface receptor; stronger effect = lower value | percent response (surface receptor), % at 10 µM | 25% of 1,100 active;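 active = surface receptor percent response at or below 58%, roughly 3 SD from nonfluorescent compounds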
B2AR FAP counter: counter-screen for beta-2AR agonists: fluorescence in Am2.2 cells; shares compounds with Beta2AR agonist; FAP fluorogen flow cytometry, fluorescence counterscreen; stronger effect = lower value; calls only at 10 µM; 1,100 tested, under 10 active;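 active = percent response below a set limit in fluorescence channel 1 and below 50% in channel 8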
The depositor's hits bear a star.

How did COc1cc2c(cc1OC)C(c1ccc(-c3cc(Cl)ccc3Cl)o1)=NCC2 do in these assays?
ABHD5-PLIN5 inh: 6; Beta2AR agonist: 15; Exocytosis inh: 6; m5-HT2A agonist: -8; NTR1 ag: 4; B2AR ag CP1: 120; B2AR FAP counter: inactive

How did Cc1cccc(NC(=S)Nc2cccc(C)n2)n1 do in these assays?
ABHD5-PLIN5 inh: 6; Beta2AR agonist: 1; Exocytosis inh: 73*; m5-HT2A agonist: 1; NTR1 ag: 0

Results for CC(=O)Nc1cncc(-c2ccccc2N(C)C)n1 ?
ABHD5-PLIN5 inh: -7; Exocytosis inh: -5; m5-HT2A agonist: -4

How did O=C(Nc1ccc2cn[nH]c2c1)c1c(Cl)cccc1Cl do in these assays?
ABHD5-PLIN5 inh: 1; Beta2AR agonist: 7; Exocytosis inh: 0; m5-HT2A agonist: 2; NTR1 ag: 1

How did CC[n+]1c(/C=C/c2ccc(OC)c(OC)c2)ccc2ccccc21 do in these assays?
ABHD5-PLIN5 inh: 14; Beta2AR agonist: -3; Exocytosis inh: 7; m5-HT2A agonist: 0; NTR1 ag: 1

Results for COc1ccc(C2c3c(-c4ccccc4O)n[nH]c3C(=O)N2Cc2ccco2)cc1OC (stereo not drawn) ?
ABHD5-PLIN5 inh: 4; Beta2AR agonist: 3; Exocytosis inh: -1; m5-HT2A agonist: -1; NTR1 ag: 2

How did Cc1ccc(NC(=O)c2ccc([N+](=O)[O-])o2)c(C)c1 do in these assays?
ABHD5-PLIN5 inh: -5; Beta2AR agonist: 9; Exocytosis inh: 5; m5-HT2A agonist: -10; NTR1 ag: 4

What do the screens show for `CCOC(=O)[C@H]1[C@H]2COc3ccc(Br)cc3[C@@H]2N2C(=O)CN(CC3CCCO3)C(=O)[C@@]12C` (stereo partly drawn)?
ABHD5-PLIN5 inh: -4; Beta2AR agonist: 3; Exocytosis inh: -3; m5-HT2A agonist: -5; NTR1 ag: 0

What do the screens show for `CCCCn1c(N)c(N(CC)C(=O)c2ccc3c(c2)S(=O)(=O)c2ccccc2C3=O)c(=O)[nH]c1=O`?
ABHD5-PLIN5 inh: 0; Beta2AR agonist: 55*; Exocytosis inh: 1; m5-HT2A agonist: 6; NTR1 ag: 3; B2AR ag CP1: 112; B2AR FAP counter: inactive

What do the screens show for `CCOc1cc(-c2c(C)c(CC)nc(N)c2C#N)ccc1O`?
ABHD5-PLIN5 inh: -4; Beta2AR agonist: 69*; Exocytosis inh: 0; m5-HT2A agonist: 3; NTR1 ag: 3; B2AR ag CP1: 103; B2AR FAP counter: inactive

How did COC(=O)c1ccccc1NC1=C/C(=N\S(=O)(=O)c2cccs2)c2ccccc2C1=O do in these assays?
ABHD5-PLIN5 inh: -12; Beta2AR agonist: 24; Exocytosis inh: 6; m5-HT2A agonist: -9; NTR1 ag: 1

How did COc1cccc(C(=O)NCCS(=O)(=O)N2CCCC(C)C2)c1 (stereo not drawn) do in these assays?
ABHD5-PLIN5 inh: -9; Exocytosis inh: -4; m5-HT2A agonist: -1

How did Nc1nc(SCC(=O)Nc2ccc(OCc3ccccc3)cc2)n[nH]1 do in these assays?
ABHD5-PLIN5 inh: 0; Beta2AR agonist: 0; Exocytosis inh: 6; m5-HT2A agonist: -4; NTR1 ag: 0

Results for CCNc1nc(NCC)nc(-n2nc(C)cc2C)n1 ?
ABHD5-PLIN5 inh: 0; Beta2AR agonist: 3; Exocytosis inh: 2; m5-HT2A agonist: 1; NTR1 ag: 0; B2AR ag CP1: 113; B2AR FAP counter: inactive

From PubChem BioAssay
